FBA Mtb inh – Mtb FBA enzyme inhibitors, primary screen, biochemical, fluorescence, strain H37Rv. Fructose-bisphosphate aldolase (Mycobacterium tuberculosis (strain ATCC 25618 / H37Rv)), …. purified M. tuberculosis FBA, fluorescence read-out. inhibition, % at 1 µM. 360,000 tested, 2.3% active. AID 588726, 2011; in the data active = inhibition above about 27%;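 also: 0% = vehicle and 100% = reference inhibitor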
Target sequence (P9WQA3 whole entry, looked up): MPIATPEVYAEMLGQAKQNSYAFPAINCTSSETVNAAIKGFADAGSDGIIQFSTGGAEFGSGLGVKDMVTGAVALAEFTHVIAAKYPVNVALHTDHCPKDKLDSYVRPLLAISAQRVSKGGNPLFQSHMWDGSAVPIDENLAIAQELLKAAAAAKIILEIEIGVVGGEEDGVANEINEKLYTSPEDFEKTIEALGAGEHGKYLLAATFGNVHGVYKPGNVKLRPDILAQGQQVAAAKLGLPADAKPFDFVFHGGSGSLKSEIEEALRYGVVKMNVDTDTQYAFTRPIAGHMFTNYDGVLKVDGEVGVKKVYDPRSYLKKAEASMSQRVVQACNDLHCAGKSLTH
Anthrax LF prot – Bacillus anthracis LF protease inhibitors, primary screen, biochemical, multiplex microsphere, MLPCN library | Lethal factor (Bacillus anthracis), P15917 | multiplex microsphere protease cleavage assay | inhibition, % at 10 µM | 360,000 tested, 0.12% active; also: plate controls were buffer without enzyme for full effect and enzyme alone for no effect
GDH-TPI counter-1 – GDH-TPI coupling enzyme inhibitors, primary screen, artefact control for M. tuberculosis FBA inhibitor project, biochemical, absorbance, full deck. AID 588335, 2011. inhibition, % at 4.8 µM. GDH-TPI coupled enzyme counterscreen, NADH absorbance. 360,000 tested, 1.2% active; in the data active = inhibition above about 30%;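 also: 0% = DMSO wells and 100% = wells lacking the enzyme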
Bead autofluor – counter-screen for toxin protease inhibitors: compound fluorescence; compound autofluorescence counterscreen, microsphere flow cytometry; active compounds read high; fluorescence intensity (no concentration beside the values); 360,000 tested, 3.1% active; AID 624483; in the data active = fluorescence intensity above about 16000; inconclusive = no clear call, values can overlap the other calls
BoNT F protease – BoNT/F light chain protease inhibitors, primary screen, biochemical, flow cytometry, MLPCN library | 360,000 tested, 0.22% active | Multiplex microsphere protease cleavage assay | AID 588497, 2011 | inhibition, % at 10 µM; in the data active = inhibition above about 35%, passing the limit was not always enough; inconclusive = no clear call, values can overlap the other calls; also: plate controls were buffer without enzyme for full effect and enzyme alone for no effect
BoNT-A LC inh2 – BoNT/A light chain protease inhibitors, primary screen, biochemical, flow cytometry, MLPCN library; 360,000 tested, 0.17% active; multiplex microsphere protease substrate cleavage; inhibition, % at 10 µM; also: plate controls were buffer without enzyme for full effect and enzyme alone for no effect
Mtb FBA inh conf – M. tuberculosis aldolase blockers, biochemical, fluorescence, strain H37Rv, confirmation. shares compounds with FBA Mtb inh. purified M. tuberculosis FBA, fluorescence read-out. inhibition, % at 1 µM. 5,600 tested, 78% active. AID 651616, 2012; in the data active = inhibition above about 27%;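 also: 0% = vehicle wells and 100% = reference inhibitor wells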
GDH-TPI counter-2 – GDH-TPI coupling enzyme inhibitors, artefact control for M. tuberculosis FBA inhibitor project, biochemical, fluorescence, high throughput; shares compounds with FBA Mtb inh; inhibition, % at 1 µM; 5,600 tested, 81% active; GDH-TPI coupled enzyme counterscreen; in the data active = inhibition above about 10%
An asterisk follows results filed as active; ? = inconclusive; nt = not tested or not shown; + = active, no number. Compounds with a hit are over-represented: about 6.7% of the library has one in this group of screens. Rule as the data show it, unless noted: active = inhibition above about 30%; inconclusive = no clear call, values can overlap the other calls; inactive = below that.

SMILES | FBA Mtb inh | Anthrax LF prot | GDH-TPI counter-1 | Bead autofluor | BoNT F protease | BoNT-A LC inh2 | Mtb FBA inh conf | GDH-TPI counter-2
CCc1nc2c(c(=O)[nH]1)C(CC)(CC)Cc1ccccc1-2 | 0 | nt | 7 | nt | nt | nt | nt | nt
Cc1nn2c(=O)c(NC(=O)c3ccc(Cl)cc3)cnc2s1 | 65* | 3 | 7 | 3312 | 5 | 0 | 44* | 28*
Cc1ccc(OCc2ccc(C(=O)Nc3cc(C)on3)o2)c([N+](=O)[O-])c1 | 6 | 0 | 22 | ? | 2 | 7 | nt | nt
CNC(=O)C1(C)Cc2c(-c3ccc4c(c3)OCO4)ccnc2O1 (stereo unspecified) | 49* | -4 | 2 | 3775 | 1 | 0 | + | +
COc1ccc(NC(=O)Nc2ccc3nccnc3c2)cc1 | 1 | -2 | 21 | 5506 | -5 | 0 | nt | nt
O=C(COc1ccccc1)N/N=C/c1sc(=O)n(Cc2cccc(C(=O)O)c2)c1Cl | -3 | nt | 23 | nt | nt | nt | nt | nt
COc1ccc(S(=O)(=O)NCCOc2ccccc2)cc1-n1cnnn1 | 4 | 5 | 4 | 4706 | 1 | -1 | nt | nt
Nc1nnn(CC(=O)N/N=C/c2cn[nH]c2-c2ccccc2)n1 | 1 | nt | 1 | nt | nt | nt | nt | nt
COc1cc(CNCCO)cc(Br)c1OCc1ccccc1Cl | 0 | -5 | 7 | 12019 | -20 | -1 | nt | nt
CC1CN(C(=O)C(C)Sc2nnnn2C)CC(C)O1 (stereo unspecified) | 0 | 0 | 1 | 3649 | -3 | -1 | nt | nt
CCc1ccc(NC(=O)c2cnn(-c3ccccc3)c2C2CCNCC2)cc1 | -2 | 2 | 6 | 2613 | 1 | 0 | nt | nt
Cc1ccc(N/N=C2/CCCNC2=O)cc1 | -1 | 3 | 9 | 3472 | 29 | 2 | nt | nt
Cc1ccc(CNC(=O)c2cc3c(=O)n4ccccc4nc3n(Cc3ccco3)c2=N)cc1 | 63* | 7 | 22 | 3533 | 13 | 9 | 54* | 48*
CCC(C)Sc1cccc(-c2nc3cc(C)ccn3c2NC2CCCCC2)c1 (stereo unspecified) | 45* | -1 | 24 | 8037 | -6 | 0 | 140* | 133*
CC1CCN(S(=O)(=O)c2ccc(NC(=O)CN3CCCC3)cc2)CC1 | -1 | -1 | -2 | 6120 | -7 | -1 | nt | nt
Cc1cccn2c(=O)c3cc(C(=O)O)n(C)c3nc12 | 81* | 0 | 25 | 1907 | 2 | 0 | 80* | 58*
CCc1sc(NC(C)=O)nc1-c1ccccc1 | 3 | 0 | 7 | 2022 | 0 | 1 | nt | nt
O=C(O)C1CCN(S(=O)(=O)c2cccs2)CC1 | 32* | 0 | -2 | 3743 | -4 | 0 | 57* | 36*
O=C1c2ccccc2C(=O)N1c1nc2nccc(-c3ccccc3)n2n1 | 32* | -6 | 8 | 6809 | -3 | -1 | 31* | 35*
CCOc1ccc2c(c1)C(c1ccccc1)=NNC(c1ccccc1)=N2 | -3 | 2 | -1 | 3926 | -6 | 0 | nt | nt
Cc1cc(C)c2c(N)c(C(=O)Nc3nccs3)sc2n1 | 105* | -16 | 13 | 9361 | -2 | 0 | 151* | 110*
O=C(Nc1c(C(=O)N2CCOCC2)oc2ccccc12)c1cccc([N+](=O)[O-])c1 | -2 | -1 | 16 | 4258 | 3 | 0 | nt | nt
Cn1c(=O)c2c(nc(CN3CCc4ccccc4C3)n2Cc2cccc(Cl)c2)n(C)c1=O | 2 | -3 | 9 | 5755 | 0 | 0 | nt | nt
O=C(Nc1cccc2ccccc12)c1cnccn1 | -1 | -9 | 13 | 2985 | 4 | 2 | nt | nt
CC1CC(C)CN(C(=O)CSc2nnc3ccccn23)C1 (stereo unspecified) | 12 | -4 | -1 | 6249 | 6 | 3 | nt | nt
SMILES | FBA Mtb inh | Anthrax LF prot | GDH-TPI counter-1 | Bead autofluor | BoNT F protease | BoNT-A LC inh2 | Mtb FBA inh conf | GDH-TPI counter-2
COC(=O)C12CCc3cc(OC)ccc3C1=CC(=O)C2 (stereo unspecified) | 95* | -3 | 34* | 3896 | -9 | 0 | 95* | 94*
O=C(CN1CCN(S(=O)(=O)c2cccc(Br)c2)CC1)N1CCCCC1 | -1 | -5 | 4 | 2978 | -2 | -1 | nt | nt
O=C(c1ccc(Cl)cc1Cl)c1ncc(C(F)(F)F)cc1Cl | -9 | -3 | -6 | 11676 | 0 | -1 | nt | nt
CCOc1ccccc1N1CCN(C(=O)c2cccc(S(=O)(=O)N3CCOCC3)c2)CC1 | -1 | 0 | 2 | 5095 | -5 | 2 | nt | nt
COc1ccc(-c2nnc(-c3cc(OC)c(OC)c(OC)c3)o2)cc1OC | 89* | -11 | 20 | 2548 | -6 | -1 | 40* | 28*
CC1(C)CC(=O)c2cc(OCC(=O)NCc3cccnc3)ccc2O1 | 62* | 0 | -1 | 10990 | 1 | 0 | -3 | -6
CCN(CC)CCN(Cc1cc2cc3c(cc2[nH]c1=O)OCO3)C(=S)NCc1ccco1 | 35* | -12 | 9 | 7631 | -17 | 0 | 6 | -1
COc1ccc(CCNc2oc(-c3ccccc3OC)nc2C#N)cc1OC | 86* | -3 | 9 | 3265 | 6 | -1 | 96* | 70*
CC(C)(C)OC(=O)C(Cl)(C(=O)OC(C)(C)C)c1ccc2nnnn2n1 | -1 | -12 | 17 | 3939 | -6 | -2 | nt | nt
COCCNC(=O)C1(C)CCN(C(=O)c2ccc3c(c2)C(C)(C)CCC3(C)C)C1 (stereo unspecified) | 27* | -5 | -1 | 4378 | -5 | 0 | -4 | -8
c1ccc(CNc2ccccn2)cc1 | 3 | -17 | 1 | 4375 | ? | ? | nt | nt
COC(=O)C(C)NC(=S)N1CCN(c2c(F)cc3c(=O)c(C(=O)O)cn(C4CC4)c3c2OC)CC1C (stereo unspecified) | 30* | 1 | 27 | 3918 | 2 | -1 | + | +
COc1ccc(OCCSCc2nnc(NC(=O)Nc3ccc(Cl)cc3)s2)cc1 | 29* | -2 | -1 | 2107 | -2 | 0 | 10 | -5
CCOC(=O)C(C)Sc1nc(-c2cccs2)ccc1C#N (stereo unspecified) | 41* | -1 | 21 | 11865 | -8 | 1 | 2 | 4
N#Cc1cc(-c2ccccc2)c[nH]c1=O | 58* | -1 | 12 | 9818 | 6 | 1 | 94* | 89*
CCCCC(=O)Nc1ccc2c(c1)nc1n2CCN(CCOC)C1 | 51* | -27 | 7 | 5175 | -42 | 2 | 16 | 12*
COc1ccc(CCn2c(=N)c(C(=O)NC3CCCC3)cc3c(=O)n4ccccc4nc32)cc1OC | -2 | -2 | 9 | 4967 | -5 | -2 | nt | nt

Screens from PubChem BioAssay.
